ALDH1A1 block: qHTS Assay for Inhibitors of Aldehyde Dehydrogenase 1 (ALDH1A1) | Purified ALDH1A1, NADH fluorescence, propionaldehyde substrate | AID 1030, 2008 | hit rate 7.3% among 220,000 | Potency, µM (doses to about 75.3 µM), without a hit: at the top dose activity, negative = inhibition, actives largely listed as inhibitors | Aldehyde dehydrogenase 1A1 (Homo sapiens), P00352;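 further: potency means the concentration at half of the fitted maximal effect; plate controls were no enzyme wells and a reference inhibitor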
PNC inhibitor: High Content Assay for Compounds that inhibit the Assembly of the Perinucleolar Compartment; PC3M PTB-GFP, PNC prevalence imaging, 16 h; stronger effect = lower value; activity change (PNC), negative = inhibition, % at 10 µM; hit rate 3.1% among 140,000; AID 2417, 2010;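 active means readout at or below -70, meaning at least 70% loss of cells showing the perinucleolar compartment, a nuclear body marking cancer cells; inconclusive means readout between -30 and a set limit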;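 further: plate controls were DMSO wells for no effect and camptothecin positive control wells for full effect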
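Read-out is percentage of cells bearing a perinucleolar compartment, from automated 20x imaging of fixed, Hoechst-stained PC3M PTB-GFP cells. Cells were seeded 4 h, then exposed 16 h to compound (23 nl of library stock) in duplicate plates.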
HPGD inh: qHTS Assay for Inhibitors of HPGD (15-Hydroxyprostaglandin Dehydrogenase). purified HPGD, NADH fluorescence kinetic, PGE2 substrate. Potency, µM, inactives show at the highest dose activity change, negative = inhibition, most hits filed as inhibitors. hit rate 4.3% among 150,000; further: potency means the concentration at half of the fitted maximal effect
Target sequence (P15428 whole entry, looked up): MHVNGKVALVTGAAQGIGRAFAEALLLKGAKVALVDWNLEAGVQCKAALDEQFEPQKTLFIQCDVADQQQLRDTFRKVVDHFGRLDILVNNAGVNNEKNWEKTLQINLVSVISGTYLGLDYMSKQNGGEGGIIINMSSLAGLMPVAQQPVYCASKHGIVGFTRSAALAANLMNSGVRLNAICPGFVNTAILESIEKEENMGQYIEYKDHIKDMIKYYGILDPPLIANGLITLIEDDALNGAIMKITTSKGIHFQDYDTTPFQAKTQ
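20 nM HPGD preincubated 15 min at room temperature with compound in 50 mM Tris-HCl pH 8, 0.01% Tween 20. Started with 1 mM NAD+ and 30 uM prostaglandin E2; NADH fluorescence (360/450 nm) read 5 times over 30-s intervals, last minus first.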
The depositor's hits bear a star; [ ] = remark or other dose. Hits are enriched below; roughly 11% of the tested compounds scored in any of these assays. Unless noted, the call rests on the fitted dose curve; in most records, active means well fitted inhibition curve with a large enough effect (not every such curve was filed as active); inconclusive means small, poorly fitted or top-dose-only effect, or another doubt; inactive means no such curve, though single readings can be large or run the other way. Unless noted, on the % scale 0 is the no-effect control and ±100 the full control effect.

For CCOc1cc(/C=C2/NC(=O)N(Cc3ccccc3F)C2=O)ccc1O the results were ALDH1A1 block 8.9µM*, PNC inhibitor -10 and HPGD inh -11%.
For Cc1cccc(NC(=O)CCSc2nncn2C)c1 the results were ALDH1A1 block -1%, PNC inhibitor 26 and HPGD inh -1%.
`CCOC(=O)c1ccc(NC(=O)CC2SCCNC2=O)cc1` (stereo not drawn) gave ALDH1A1 block 13µM*, PNC inhibitor inconclusive and HPGD inh -4%.
For CCN(CCO)c1ccc(NC(=S)Nc2cccc(S(=O)(=O)N(C)C)c2)cc1 the results were ALDH1A1 block 25µM*.
`CCN1CCN(CCC(=O)Nc2ccccc2OC)CC1` gave ALDH1A1 block 14%, PNC inhibitor -8 and HPGD inh -2%.
Screening O=C(CSc1nc2ncc(Br)cc2[nH]1)c1ccc([N+](=O)[O-])cc1 returned ALDH1A1 block inconclusive, PNC inhibitor inconclusive and HPGD inh 8.9µM*.
For CCOC(=O)CSc1nc(C)c2cc(OC)ccc2n1 the results were ALDH1A1 block inconclusive, PNC inhibitor 58 and HPGD inh inconclusive.
CN1C(=O)/C(=C/C=C2\SCCN2C)SC1=S was read as ALDH1A1 block inconclusive, PNC inhibitor 39 and HPGD inh -13%.
`CCOC(=O)c1sc(NC(=O)CC)c(C#N)c1C` gave ALDH1A1 block 7%.
CC(C)=Cc1c(O)nc2ccccn2c1=O was read as ALDH1A1 block -13%.
Screening COc1ccccc1C(C)NCC(=O)Nc1ccccc1C(F)(F)F (stereo not drawn) returned ALDH1A1 block -5%, PNC inhibitor -116* and HPGD inh inconclusive.
Screening CSCCC(NC(=O)c1cc(C)oc1C)C(=O)O (stereo not drawn) returned ALDH1A1 block -3%, PNC inhibitor 54 and HPGD inh -7%.
COc1ccc(Oc2cnn(-c3ccccc3)c(=O)c2Br)cc1 was read as ALDH1A1 block 25µM*.
`CCCN(S(=O)(=O)c1ccc(OCC)cc1)S(=O)(=O)c1cccs1` gave ALDH1A1 block inconclusive, PNC inhibitor -27 and HPGD inh inconclusive.
Screening CCS(=O)(=O)Nc1ccc(Cc2ccc(NS(=O)(=O)CC)cc2)cc1 returned ALDH1A1 block 2%, PNC inhibitor inconclusive and HPGD inh 5.6µM*.
Screening CCOC(=O)c1sc(SC)nc1N returned ALDH1A1 block 12%.
`COc1ccccc1NS(=O)(=O)c1cccc(C(=O)NN)c1` gave ALDH1A1 block 4µM*, PNC inhibitor -14 and HPGD inh -5%.
CCCN(Cc1ccccc1)C(=S)Nc1ccc(OCC)cc1 was read as ALDH1A1 block -7%.
Cc1ccc(S(=O)(=O)N(CC(O)CN2C(=O)NC(C)(C)C2=O)c2ccccc2)cc1 (stereo not drawn) was read as ALDH1A1 block 0%, PNC inhibitor 38 and HPGD inh -10%.
O=C(NNc1ccc([N+](=O)[O-])cc1)C12CC3CC(CC(C3)C1)C2 was read as ALDH1A1 block inconclusive, PNC inhibitor 7 and HPGD inh -6%.
O=C(Nc1ccccc1)c1ccc[n+](Cc2ccc([N+](=O)[O-])cc2)c1 was read as ALDH1A1 block inconclusive, PNC inhibitor -15 and HPGD inh -14%.
Cc1nn(C(C)C(=O)NCc2cccs2)c(C)c1[N+](=O)[O-] (stereo not drawn) was read as ALDH1A1 block 11%.
Screening CC(=O)C1=C(C)NC(SCC(=O)c2ccc(C)cc2)=C(C#N)C1c1ccco1 (stereo not drawn) returned ALDH1A1 block 10µM*, PNC inhibitor 5 and HPGD inh 28µM*.
Screening CC(C)C(NC(=O)OC(C)(C)C)C(=O)N1CCCC1C(=O)NC(Cc1ccccc1)C(N)=O (stereo not drawn) returned ALDH1A1 block 12%, PNC inhibitor 18 and HPGD inh -3%.
For COc1ccc(NS(=O)(=O)c2ccc(OCC(=O)N3CCOCC3)cc2)cc1 the results were ALDH1A1 block -4%, PNC inhibitor inconclusive and HPGD inh 2%.
Cc1ccc(-n2nc(C)c3c2OC(N)=C(C#N)C3c2ccccc2F)cc1 (stereo not drawn) was read as ALDH1A1 block 4µM*, PNC inhibitor 4 and HPGD inh -14%.
Screening O=S(=O)(c1ccc(NC(=S)NCc2ccco2)cc1)N1CCCC1 returned ALDH1A1 block inconclusive, PNC inhibitor -25 and HPGD inh -18%.
`O=C(CSc1ccc(-c2cccs2)nn1)NCCc1ccccc1` gave ALDH1A1 block -9%.
NCCC[C@@H](CC(=O)N[C@@H]1CCCC[C@H]1C(=O)N[C@H](CC(=O)N[C@@H](CCC(=O)O)CC(=O)O)Cc1ccccc1)NC(=O)C[C@H](Cc1ccccc1)NC(=O)[C@@H]1CCCC[C@H]1N was read as ALDH1A1 block 6% and HPGD inh -2%.
Screening Cc1ccc(Sc2ncnc(N)c2[N+](=O)[O-])cc1 returned ALDH1A1 block 0%, PNC inhibitor -19 and HPGD inh -19%.
CCCCc1nnc(SCc2ccc(OCC)cc2)n1N was read as ALDH1A1 block 7%, PNC inhibitor 21 and HPGD inh 25µM*.
Screening O=C(O)c1cccc(Cn2c(Cl)c(/C=N/NC(=O)c3ccccc3)sc2=O)c1 returned ALDH1A1 block 0%, PNC inhibitor 29 and HPGD inh -28%.
Screening O=C(COC(=O)C1CC(O)CN1S(=O)(=O)c1ccc(Cl)cc1)c1ccccc1 (stereo not drawn) returned ALDH1A1 block inconclusive, PNC inhibitor -5 and HPGD inh -18%.
`CCCCC(=O)Nc1ccc(NC(=O)c2ccc(C)c([N+](=O)[O-])c2)cc1OC` gave ALDH1A1 block 13%, PNC inhibitor -26 and HPGD inh -4%.
`Cn1cc(Cl)c(C(=O)NC(=S)Nc2sc3c(c2C#N)CCCCC3)n1` gave ALDH1A1 block inconclusive, PNC inhibitor 15 and HPGD inh 10µM*.
Screening COc1ccc(/C=C2/SC(=O)NC2=O)cc1 returned ALDH1A1 block -6%.
`Cc1ccc(N(NC(=O)C(O)(c2ccccc2)c2ccccc2)C(=O)CCl)cc1` gave ALDH1A1 block inconclusive, PNC inhibitor 30 and HPGD inh 11µM*.
C=CCC1(c2ccccc2)Oc2ccccc2-c2nc3cc(Cl)c(Cl)cc3nc21 (stereo not drawn) was read as ALDH1A1 block -4%[13.5 µM].
Screening O=C(CCCOc1ccc(Cl)cc1)N1CCCCC1 returned ALDH1A1 block -16%, PNC inhibitor -8 and HPGD inh 1.6µM*.
CC(C)(C)OC(=O)N[C@@H](Cc1ccccc1)c1nnc(SCC(=O)O)o1 was read as ALDH1A1 block 1%, PNC inhibitor -6 and HPGD inh -1%.
`COc1ccc(CN2CCn3ncc(C(=O)Nc4cccc(C)c4)c3C2=O)cc1` gave ALDH1A1 block inconclusive, PNC inhibitor inconclusive and HPGD inh -18%.
`COc1ccc2c(c1OC)C(=O)OC2Nc1nc(-c2ccc(-c3ccccc3)cc2)cs1` (stereo not drawn) gave ALDH1A1 block inconclusive, PNC inhibitor -123* and HPGD inh inconclusive.
CC[n+]1ccc(/C=C/c2ccc(N(C)C)cc2)c2ccccc21 was read as ALDH1A1 block 22µM*.
`CC(=O)Nc1ccc(S(=O)(=O)NCc2ccc3c(c2)cc(C)n3C)cc1` gave ALDH1A1 block inconclusive, PNC inhibitor 2 and HPGD inh -5%.
Screening COC(=O)c1ccccc1COn1c(=O)c(C)[n+]([O-])c2ccccc21 returned ALDH1A1 block 22µM*, PNC inhibitor -22 and HPGD inh -4%.

Source: PubChem
